In the library only some 7.9% were active in any assay of this set; here they are far more common.
MCF10A rerep: A quantitative high throughput screen for small molecules that induce DNA re-replication in MCF 10a normal breast cells; MCF 10A DNA re-replication, Hoechst nuclear intensity, 48 h; Potency, µM (top dose mostly 46.1 µM), inactives show top-dose activity, positive = re-replication, actives largely listed as activators; 2.9% of 350,000 active; further: % of control where 0% means no effect; nearly all actives have a fitted effect of over 50% in size
HT1080-NT tox: qHTS for induction of synthetic lethality in tumor cells producing 2HG: qHTS for the HT-1080-NT fibrosarcoma cell line; HT-1080-NT fibrosarcoma viability, CellTiter-Glo ATP luminescence, 48 h; Potency, µM (highest dose often 46.1 µM), inactives show top-dose activity, negative = less viability, actives largely listed as cytotoxic; 1.6% of 360,000 active; AID 686970, 2013;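 further: NT is the 2HG producing partner of a matched IDH1 knockdown line; 0% = DMSO-treated cells and -100% = media-only wells without cells; nearly all actives have a fitted effect of over 55% in size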
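Fibrosarcoma NT cells, 750 per well in 5% FBS RPMI, were exposed to compound for 48 hours. Viability: CellTiter-Glo luminescence.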
SW480 rerep: A quantitative high throughput screen for small molecules that induce DNA re-replication in SW480 colon adenocarcinoma cells | SW480 DNA re-replication, Hoechst DNA content imaging, 48 h | Potency, µM (doses to about 46.1 µM), without a hit: at the highest dose re-replication activation, most hits filed as activators | 1.8% of 340,000 active | AID 624297, 2012; further: % of control where 0% means no effect; nearly all actives have a fitted effect of over 55% in size
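Per well, 250 cells were exposed to pinned compound for 48 hr. Nuclear DNA was visualised with Hoechst (40 min, 37 C) and total object intensity recorded by fluorescence scanning.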
KB-V1 MDR tox: qHTS assay for MDR1-selective chemotherapeutics: Primary screen using the drug-selected MDR subline cells KB-V1. 3.4% of 400,000 active. Potency, µM (highest dose often 46.1 µM), usual class: cytotoxic. AID 1347076, 2019. KB-V1 MDR cells viability, CellTiter-Glo, 72 h; further: on the % scale 0 is the no-effect control and ±100 the full control effect; nearly all actives have a fitted effect of over 60% in size
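KB-V1, DMEM (no phenol red) + 10% FBS; cpd pin-transferred, titration series; 72 h, 37 degrees C; CellTiter-Glo, luminescence. Data normalized, curve-fit.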
KB-3-1 tox: qHTS assay for MDR1-selective chemotherapeutics: Primary screen using the parental adenocarcinoma cell KB-3-1. KB-3-1 viability, CellTiter-Glo ATP luminescence, 72 h. 1.4% of 400,000 active. Potency, µM (series often up to 46.1 µM), hits mostly cytotoxic; further: on the % scale 0 is the no-effect control and ±100 the full control effect; nearly all actives have a fitted effect of over 60% in size
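Cytotoxicity in the drug-sensitive parental line KB-3-1 was scored as loss of CellTiter-Glo luminescence following 72 h incubation with compound. Values come from curve fitting of normalized concentration-response data.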
HT1080 IDH1KD tx: qHTS for induction of synthetic lethality in tumor cells producing 2HG: qHTS for the HT-1080-IDH1KD cell line. HT-1080 IDH1 knockdown viability, ATP luminescence, 48 h. Potency, µM (top dose mostly 46.1 µM), without a hit: top-dose activity, negative = toxicity, usual class: cytotoxic. 2% of 360,000 active;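 further: 0% = DMSO wells and -100% = cell-free medium wells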
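CellTiter-Glo luminescence after 48 h compound exposure at 37 degrees C of IDH1-knockdown HT-1080 cells in 5% FBS RPMI. %Activity scaled between DMSO wells and cell-free media wells, with curves fitted and assigned curve classes.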
Active calls of the source: *; i = inactive; u = inconclusive; x = not tested or not shown. The call rests on the fitted dose curve; in most records, active means well fitted curve in the direction sought with a large enough effect; inconclusive means small, poorly fitted or top-dose-only effect, or another doubt; inactive means no such curve, though single readings can be large; an effect the other way counts as inactive or inconclusive. Potency means the concentration at half of the fitted maximal effect.

SMILES	MCF10A rerep	HT1080-NT tox	SW480 rerep	KB-V1 MDR tox	KB-3-1 tox	HT1080 IDH1KD tx
COc1ccc2c(c1)sc(N)[n+]2Cc1cc(C)cc2cccnc12	4.6µM*	u	8.2µM*	4.6µM*	4.6µM*	5.2µM*
O=C(NNC(=O)c1cccnc1SCc1cccc([N+](=O)[O-])c1)c1cccnc1	1%	-3%	-7%	u	i	-11%
COc1ccccc1NC(=O)C1=C(C)NC(SCC(=O)c2ccccc2)=C(C#N)C1c1ccco1 (stereo not given)	u	u	u	i	i	u
Cc1ccc(S(=O)(=O)N(C)C[C@H]2Oc3cc(C#Cc4ccccc4)ccc3S(=O)(=O)N([C@H](C)CO)C[C@@H]2C)cc1	x	0%	x	i	i	-3%
Cc1ccsc1/C=N\Nc1cn[nH]c(=O)c1Cl	u	9%	-19%	2.6µM*	4.6µM*	-1%
Cn1ncc(N=Cc2ccccc2)c1C(=O)Nc1cccc(Cl)c1	18µM*	5%	u	u	u	1%
COc1ccc(CN(C(=O)c2ccc(-c3ccccc3)[nH]2)C(C(=O)NC(C)(C)C)c2ccncc2)cc1 (stereo not given)	14%	-22%	u	12µM*	u	15µM*
CCCCC(=O)Nc1cccc(NC(=O)c2ccc3c(c2)OCO3)c1	1%	-27%	-4%	13µM*	i	8%
O=C(Nc1ccccc1N1CCCCC1)c1cccc(Cl)c1	21µM*	12%	0%	i	i	7%
COc1cccc(C2C(C(=O)Nc3ccccc3OC)=C(C)Nc3nc4ccccc4n32)c1 (stereo not given)	x	x	x	u	i	x
Cc1cc(-c2cn3ccccc3n2)c(C)n1-c1ccccc1	21µM*	u	u	i	u	u
CC(C)(C)C(=O)/C(C#N)=C/c1cccs1	-5%	21%	-1%	i	i	11%
C=CCOC(=O)C1=C(C)NC(SCC(N)=O)=C(C#N)C1c1ccc(C)cc1 (stereo not given)	1%	-3%	-12%	i	i	-3%
CC1CC(O)CC(C)(C)C1 (stereo not given)	2%	x	6%	x	x	x
CCSc1ccccc1C(=O)n1nnc2ccccc21	16µM*	u	u	i	u	u
Cc1ccc(Cl)cc1NC(=O)NCc1cccn1Cc1ccc(F)cc1	x	x	x	i	i	x
Cc1cc(NC(=O)Cc2csc(-c3ccccc3)n2)ccc1Br	4%	0%	-117%	18µM*	u	5%
O=C(NCc1cccnc1)/C(=C\c1ccc(-c2ccc(Cl)c(Cl)c2)o1)S(=O)(=O)c1ccccc1	6.5µM*	u	u	4.1µM*	i	u
CC(=O)Nc1ccc(S(=O)(=O)NCCc2ccc(F)cc2)cc1	20%	-1%	-5%	23µM*	i	-5%
O=C(NNC(=O)c1cc(Br)ccc1Cl)c1csc(N2CCOCC2)n1	-9%	-1%	-12%	u	i	-16%
COc1ccc2[nH]c3c(=O)n(/N=C/[C@H]4C(C)C=C(C)CC4C)c(=O)[nH]c3c2c1 (stereo not given in full)	12µM*	u	18µM*	i	u	u
CCN1CCc2c(sc(NC(=O)c3ccc(S(=O)(=O)N(C)c4ccccc4)cc3)c2C(=O)NC)C1	16µM*	-21%	u	i	i	-24%
CC1=C(C(=O)N2CCOCC2)CC(CC(=O)NCCc2ccccn2)C(=O)N1CCC1=CCCCC1 (stereo not given)	x	19%	x	i	i	12%
COc1cc2ccccc2cc1C(=O)N/N=C/c1cccnc1	-2%	-12%	1%	u	16µM*	u
CN(C)c1ccc(/C=N/NC(=O)C2COc3ccccc3O2)o1 (stereo not given)	7%	u	6%	i	i	-4%
